Test results taken from PubChem BioAssay.

What follows are compounds tested on Human papillomavirus type 1a E7 protein (residues 1-88) (assay: HPV1a E7 small-molecule binders, primary screen, biochemical, small-molecule microarray, residues 1-88, 635 nm (AID 1129)). Details: small-molecule microarray binding, fluorescence 635 nm; higher = more signal.

Compound	composite z-score
COc1ccc(CCN2C(=O)[C@@]3(c4ccc([N+](=O)[O-])cc4)CC(=O)N(CC45CC6CC(CC(C6)C4)C5)[C@@H]3c3ccc(CO)cc32)cc1	0.415
C=CCN1C(=O)[C@@]2(Cc3ccccc3)N=C(c3ccc(OCCCO)cc3)O[C@H]2c2ccccc21	1.23
CN1CCC(CCCO)=CC1C1CC1 (configuration not stated)	-0.256
CC(C)N1CC=CC23O[C@@H]4/C=C\CCCOC(=O)C4[C@H]2C(=O)N(CCCCCO)[C@@H]3C1=O (some centres not stated)	-1.79
COCCOC(=O)N1C(=O)[C@@]2(c3cc(C#CCC(C(=O)OC)C(=O)OC)ccc31)[C@H](C(=O)N1CCN(c3ncccn3)CC1)[C@H]1C(=O)O[C@H](c3ccccc3)[C@H](c3ccccc3)N1[C@@H]2c1ccc(O)cc1	1.19
CCC(=O)[C@]12O[C@@]3([C@@H]4C(=O)OCC[C@@H]41)N(Cc1ccccc1)C(C)=C(C(=O)OC)[C@@H](c1ccccc1)N3C2=O	-2.31
COC(=O)[C@@]1(Cc2ccc(OC)cc2)[C@H]2c3cc(C(=O)N(C)C)n(Cc4ccc(C)c(F)c4F)c3C[C@H]2CN1C(=O)c1ccccc1	0.713
COc1cc(CO)cc(I)c1O[C@H]1C=C(C(=O)NCCO)C[C@@H](NCCc2c[nH]c3ccccc23)[C@@H]1O	0.579
Cc1ccc(N2C(=O)c3ccccc3[C@](C)(C(=O)O)[C@@H]2c2ccc(CO)cc2)nc1	-0.914
COC(=O)[C@@]1(Cc2ccccc2)[C@H]2c3cc(C(=O)N4CCCC4)n(CCN4CNCC4=O)c3C[C@H]2CN1C(=O)c1ccccc1	1.21
CO[C@@H]1COC(=O)[C@H](C)NC(=O)CC=C[C@@H](C)[C@H](OC)COC(=O)[C@H](C)NC(=O)CC=C[C@H]1C	0.207
C=C(COC)/C(=C/C[C@@H](OC(C)=O)c1cccc(OCCO)c1)c1cc(C(=O)OC)ccc1OC	0.0995
CCOC(=O)C[C@H]1[C@H](OC(=O)c2ccccc2-c2ccccc2)[C@@H](NC(=O)c2ccc(-c3ccccc3)cc2)c2cc(OCCCO)ccc2N1C(=O)Cc1ccc(OC)cc1	-0.301
[N-]=[N+]=NCc1ccccc1C[C@]1(C(=O)N2CCCCC2)N=C(c2ccc(OCCCO)cc2)O[C@H]1c1ccccc1CN=[N+]=[N-]	1.21
CO[C@H]1COC(=O)[C@@H](OCc2ccccc2)C=C[C@H](C)[C@@H](OC)COC(=O)[C@H](OCc2ccccc2)C=C[C@@H]1C	-0.0882
COCCOC(=O)N1C(=O)[C@@]2(c3cc(C#CCNC(N)=O)ccc31)[C@H](c1ccc(OCCO)cc1)N1[C@H](c3ccccc3)[C@H](c3ccccc3)OC(=O)[C@H]1[C@@H]2C(=O)Nc1nc2ccccc2s1	-0.393
CCOC(=O)C1=CC[C@@H](c2ccc(-c3ccc(OCc4ccccc4)cc3)c(OC)c2)N(S(=O)(=O)c2ccc(C)cc2)[C@H]1c1ccccc1	1.2
Cc1ccc(S[C@]2(C(=O)O)CC(=O)N(Cc3ccccc3)[C@@H]2c2ccc(CO)cc2)cc1	0.0745
Cc1ccc(S[C@]2(C(=O)NC(C)C)CC(=O)N(Cc3cc(C(F)(F)F)cc(C(F)(F)F)c3)[C@@H]2c2ccc(CO)cc2I)cc1	-0.335
CO[C@@H]1COC(=O)[C@H](COCc2ccccc2)NC(=O)CC=C[C@@H](C)[C@H](OC)COC(=O)[C@H](COCc2ccccc2)NC(=O)CC=C[C@H]1C	-0.47
CCC1=C2CN(Cc3ccccc3Br)[C@@H]([C@@H](O)Cc3ccccc3)C2C=CCC1 (some centres not stated)	1.13
COCCOC(=O)N1C(=O)[C@@]2(c3cc(C#CCC(C(=O)OC)C(=O)OC)ccc31)[C@H](c1ccccc1OCCO)N1[C@H](c3ccccc3)[C@H](c3ccccc3)OC(=O)[C@H]1[C@@H]2C(=O)N1CCCCCCC1	1.18
CO[C@@H]1COC(=O)[C@@H]2CCCN2C(=O)CC=C[C@@H](C)[C@H](OC)COC(=O)[C@@H]2CCCN2C(=O)CC=C[C@H]1C	-1.7
C=C(COC)/C(=C/C[C@H](OC(C)=O)c1ccc(OCCO)cc1)c1cnc2ccccc2c1	1.14
CC(=O)Nc1ccc([C@H]2[C@H](C)CC[C@H]3C(=O)N4[C@@H](CC[C@@H](C)[C@@H]4c4ccc(NC(C)=O)cc4)C(=O)N32)cc1	1.16
CN(C)CCCC[C@@H]1NC(=O)[C@@H]2C[C@H](C(=O)O)[C@H](c3ccc(O)cc3)N2C1=O	0.704
C[C@@H]1CC[C@H]2C(=O)N3[C@@H](CC[C@@H](C)[C@@H]3c3cccc(N4CCOCC4)c3)C(=O)N2[C@H]1c1cccc(Br)c1	1.04
